Screening results (PubChem BioAssay)
Sfp inh: qHTS Assay for Inhibitors of Bacillus subtilis Sfp phosphopantetheinyl transferase (PPTase); 4'-phosphopantetheinyl transferase ffp (Bacillus subtilis), Q9F4F7; Biochemical Sfp PPTase activity, qHTS; Potency, µM, for the others: largest response in the series, negative = inhibition, hits mostly inhibitors; actives 3.5% (n = 310,000);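 also: the enzyme is Sfp with the accession as filed and its product quenches rhodamine fluorescence; 0% = enzyme reaction without inhibitor and -100% = no enzyme wells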
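After 15 min at room temperature with compound, 15 nM Sfp received 5 uM rhodamine-CoA plus 12.5 uM BHQ-2-ybbR (50 mM Hepes pH 7.6, 10 mM MgCl2). Rate came from the fluorescence difference over 30 min, ex 525/em 598 nm.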
Tau fibril FP: qHTS for Inhibitors of Tau Fibril Formation, Fluorescence Polarization. actives 0.39% (n = 280,000). K18 P301L tau heparin fibrillization, Alexa594 FP, 6 h. Potency, µM (titrated, usually from 57.7 µM), for the others: at the highest dose activity, negative = inhibition, usual class: inhibitors. Microtubule-associated protein tau (Homo sapiens), P10636. AID 1468, 2008; also: nearly all actives have a fitted effect of over 55% in size
Target sequence (P10636 561-689 P618L limits assumed): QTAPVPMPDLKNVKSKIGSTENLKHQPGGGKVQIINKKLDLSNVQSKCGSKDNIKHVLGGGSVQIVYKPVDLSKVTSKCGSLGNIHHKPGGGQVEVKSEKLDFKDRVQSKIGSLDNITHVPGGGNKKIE
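FP of Alexa 594-tau after heparin (20 uM) induction. Substrate: human K18 P301L, 15 uM unlabeled, 0.24 uM labeled. Buffer 100 mM sodium acetate pH 7. 6 hr, 37 C.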
Tau fibril ThT: qHTS for Inhibitors of Tau Fibril Formation, Thioflavin T Binding; Microtubule-associated protein tau (Homo sapiens), P10636; recombinant tau K18 P301L, heparin-induced fibrillization, ThT fluorescence; Potency, µM (series often up to 57.4 µM), for inactives: at the highest dose activity, negative = inhibition, most hits filed as inhibitors; actives 2.1% (n = 270,000); AID 1460, 2008; also: nearly all actives have a fitted effect of over 55% in size
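Heparin-induced fibrillization of the P301L-mutant K18 repeat-domain fragment of human tau was followed by ThT binding in quantitative high-throughput format.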
PLK1 PBD inh: qHTS for Inhibitors of PLK1-PDB (polo-like kinase 1 - polo-box domain): Primary Screen; Serine/threonine-protein kinase PLK1 (Homo sapiens), P53350; Plk1 PBD binding of FITC phosphopeptide, fluorescence polarization; Potency, µM, for inactives: max response, negative = inhibition, hits mostly inhibitors; actives 2.8% (n = 360,000); also: series mostly up to about 57 µM; nearly all actives have a fitted effect of over 65% in size
Target sequence (P53350 whole entry, looked up, the tested form may be a part): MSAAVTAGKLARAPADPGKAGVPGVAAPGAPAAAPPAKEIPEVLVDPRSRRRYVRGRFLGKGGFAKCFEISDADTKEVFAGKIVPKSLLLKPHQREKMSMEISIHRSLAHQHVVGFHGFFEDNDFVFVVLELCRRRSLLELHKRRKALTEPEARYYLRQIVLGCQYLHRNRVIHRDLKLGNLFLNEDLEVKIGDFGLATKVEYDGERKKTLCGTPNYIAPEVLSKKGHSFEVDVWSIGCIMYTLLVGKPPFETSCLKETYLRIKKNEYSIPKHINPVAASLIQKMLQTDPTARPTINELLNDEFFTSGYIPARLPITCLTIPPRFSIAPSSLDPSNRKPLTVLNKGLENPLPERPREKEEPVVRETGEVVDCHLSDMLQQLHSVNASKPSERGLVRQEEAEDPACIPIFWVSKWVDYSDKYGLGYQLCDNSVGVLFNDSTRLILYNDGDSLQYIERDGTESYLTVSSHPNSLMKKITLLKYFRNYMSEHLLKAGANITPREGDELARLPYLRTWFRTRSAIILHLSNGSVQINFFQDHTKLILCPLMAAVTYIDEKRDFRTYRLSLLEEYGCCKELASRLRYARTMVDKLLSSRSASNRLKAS
VDR inhibitor: Inhibitors of the vitamin D receptor (VDR): qHTS; Potency, µM, without a hit: max response, negative = inhibition, hits mostly inhibitors; AID 504847, 2011; actives 0.93% (n = 400,000); VDR-SRC2-3 peptide fluorescence polarization, 2 h; Vitamin D3 receptor (Homo sapiens), P11473
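Inhibition of the VDR/SRC2-3 peptide interaction is quantified by fluorescence polarization. Compounds (23 nl, pintool) incubate with the reagents for 2 hours at ambient room temperature.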
Tau fluor counter: Counterscreen qHTS for Inhibitors of Tau Fibril Formation, Fluorescence Polarization; tau K18 P301L Alexa594 fluorescence, heparin fibrillization; Potency, µM (top dose mostly 57.7 µM), without a hit: at the highest dose activity change, negative = decrease; actives 0.93% (n = 280,000); also: nearly all actives have a fitted effect of over 55% in size
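Human tau K18 P301L (15 uM unlabeled, 0.24 uM Alexa 594-labeled) in 100 mM sodium acetate pH 7 with 20 uM heparin, 6 hr at 37 C. ThT 30 uM added, 1 hr ambient; Alexa 594 FP and total fluorescence read at 555/632 nm.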
Starred values were filed as active, the others as inactive; ? = inconclusive; . = no result shown; [ ] = another dose, or the depositor's remark. Only some compounds are listed: those with a hit (about 6% of all), similar ones and a draw of the others. Calls follow the shape of the dose curve; as a rule, active = well fitted curve in the direction sought with a large enough effect; inconclusive = small, poorly fitted or top-dose-only effect, or another doubt; inactive = no such curve, though single readings can be large; an effect the other way counts as inactive or inconclusive. Unless noted, % is scaled to controls: 0 for no effect and ±100 for the full control effect; potency is read from the fitted curve at half-maximal effect.

SMILES	Sfp inh	Tau fibril FP	Tau fibril ThT	PLK1 PBD inh	VDR inhibitor	Tau fluor counter
Cn1c2c(c(=O)c3ccccc31)C[C@@H](O)C(C)(C)O2	7.6%	-3.2%	-2.3%	.	0.9%	-3.8%
CC(C)c1ccc(/C=C/C(=O)Nn2cnnc2)cc1	.	.	.	.	5.1%	.
COCCNC(=O)Cn1cc(/C=N/NC(=O)c2ccc(Oc3ccc(O)cc3)cc2)c2ccccc21	17.7%	15.7%	?	?	-6.2%	17.8µM*[quencher]
COc1ccc(NC(=O)C2CCCN2S(=O)(=O)c2ccc3nc(-c4ccccc4)[nH]c3c2)cc1 (centres undefined)	.	-14.4%	2.3%	.	-2.5%	-0.9%
O=C(Nc1cccc2cccnc12)c1ccc2sc([C@@H]3O[C@H](CO)[C@H](O)[C@H](O)[C@H]3O)nc2c1	.	.	.	2.5%	.	.
C=CCOC(=O)C(=O)/C=C/c1c(C)n(C)n(-c2ccccc2)c1=O	12.0%	-0.7%	0.3%	-3.1%	-13.9%	10.4%
COc1cc(/C=N/Nc2nc(=O)[nH]nc2C)ccc1O	56.2µM*	4.6%	-9.1%	-26.7%	9.1%	8.2%
Cc1nnc(N(C(=O)c2cnccn2)c2ccccc2)s1	11.7%	3.3%	-4.7%	10.6µM*	-4.7%	-5.6%
CCC(C)c1ccc(O)c(N)c1 (centres undefined)	50.1µM*	-1.7%	-14.6%	-2.4%	-7.5%	-9.5%
O=c1c(-c2cc(F)cc(F)c2)nc2cnc(N3CCNCC3)nc2n1Cc1cccs1	35.5µM*	.	.	.	44.4%	.
Cc1ccc(OCc2nc(C#N)c(N3CCN(Cc4ccccc4)CC3)o2)cc1	1.5%	-4.9%	-18.0%	26.7µM*	9.3%	-9.8%
COc1ccc(OCC(=O)Nc2ccc3c(c2)N(C)C(=O)c2ccccc2S3)cc1	.	-12.4%	2.1%	.	4.2%	?
Cc1cc(Br)cc(C=Nc2ccc(N3CCOCC3)cc2)c1O	.	.	.	-0.3%	-14.1%	.
COC(CNC(=O)CCc1c(C)nc2c(-c3ccc(F)cc3)c(C)nn2c1C)OC	4.6%	8.1%	-8.0%	29.9µM*	-17.4%	-6.5%
CN1CCN(CCCNCc2cn(CCC#N)c3ccccc23)CC1	56.2µM*	.	.	-4.1%	-10.2%	.
Cc1ccc(OCCCCn2ccnc2)c([N+](=O)[O-])c1	56.2µM*	0.8%	1.1%	-14.7%	-14.6%	-3.4%
O=C1C2Sc3[nH]c(=O)sc3C(c3ccccc3)C2C(=O)N1c1ccccc1 (centres undefined)	79.4µM*	?	?	-20.0%	-7.3%	?
NS(=O)(=O)c1ccc(-c2ccc(C=O)o2)cc1	12.4%	1.6%	-5.6%	-4.3%	-2.2%	4.4%
CN1CCc2nc(SCC(=O)Nc3ccc(F)cc3)c(C#N)cc2C1	-19.5%	-1.9%	14.1µM*	.	.	?
COc1ccc(/C=N/c2oc(-c3ccccc3)cc2C#N)cc1OC	79.4µM*	-9.5%	-0.5%	?	17.7%	2.9%
N#C/C(=C\c1ccc(O)c(Br)c1)C(=O)NCc1ccccc1	-19.7%	2.6%	-4.0%	4.5%	-3.3%	-7.7%
CO/N=C(/C(=O)N[C@@H]1C(=O)N2C(C(=O)O)=C(COC(N)=O)CS[C@H]12)c1ccco1	-24.0%	.	.	.	50.1µM*	.
O=C(C(Br)=Cc1ccccc1)c1ccccc1	.	.	.	?	22.4µM*	.
O=[N+]([O-])c1ccc(Oc2cccc(C(F)(F)F)c2)nc1	12.8%	8.6%	14.4%	26.7µM*	?	11.1%
Cc1cc(NS(=O)(=O)c2ccc(NC(=O)COc3ccc(Br)cc3)cc2)nc(C)n1	3.9%	.	.	2.67µM*	?	.
SMILES	Sfp inh	Tau fibril FP	Tau fibril ThT	PLK1 PBD inh	VDR inhibitor	Tau fluor counter
CCOc1ccc(N2CC(C(=O)OCC(=O)c3ccc(OC)cc3)CC2=O)cc1 (centres undefined)	-4.5%	.	.	29.9µM*	?	.
CCc1ccc(C(=O)NC2=NC(c3ccccc3F)CC(=O)N2)cc1 (centres undefined)	.	-8.9%	1.7%	.	-6.7%	-4.3%
C=CCn1c(=O)/c(=C/c2ccc(Cl)cc2)s/c1=C(\C#N)c1nnc2n1CCCCC2	.	.	.	-4.1%	?	.
CCCCNC(=O)CCn1c(=O)c2cccn2c2cccnc21	.	-1.2%	2.0%	.	5.8%	1.9%
CCCn1c(-c2ccc(F)cc2)nc2c(NC3CC4CCC(C3)N4C)nc(C)nc21 (centres undefined)	14.1%	-2.2%	-0.6%	.	.	-10.4%
O=C(CSc1nc2ccccc2s1)NCc1cc([N+](=O)[O-])ccc1O	.	.	.	18.9µM*	?	.
O=C(NCCO)c1ccc(Oc2ccc(C(F)(F)F)cc2[N+](=O)[O-])cc1	22.9%	6.8%[2.34 µM]	-4.2%	-1.5%	10.9%	-5.0%
CCCC(=O)Nc1cc(S(=O)(=O)N2CCCCC2)ccc1N1CCOCC1	.	.	.	-7.0%	-2.8%	.
COC(=O)c1nn(-c2ccccc2)c(Cl)c1/C=N/OCc1c(Cl)cccc1Cl	.	.	.	-12.8%	6.5%	.
O=C(CCC(=O)c1cccs1)OCC(=O)c1ccc(F)cc1	.	.	.	1.7%	-17.9%	.
COc1cc(CN2CCc3ccccc3C2)cc([N+](=O)[O-])c1O	?	.	.	0.1%	-18.3%	.
CC1(C)CC(=O)C2=C(C1)N(Cc1ccco1)C(=O)C2(NC(=O)c1cccnc1)C(F)(F)F (centres undefined)	22.4µM*	-2.6%	-18.3%	-9.7%	2.6%	-9.6%
CCOc1ccc(/C=C/c2nc(C#N)c(Nc3ccc(OC)cc3)o2)cc1	.	11.4%	?	.	11.9%	-14.7%
COCc1cc(C)nc2sc3c(=O)n(-c4cc(C)ccc4C)nnc3c12	.	5.1%	-1.5%	.	12.0%	0.0%
COc1ccc(N(CC(=O)NCc2cccs2)S(=O)(=O)c2cccc(C)c2)cc1	.	.	.	-4.4%	-13.7%	.
COc1cc(-c2noc(C)c2C(=O)NCCCN2CCOCC2)cc(OC)c1OC	.	.	.	0.5%	-7.4%	.
CC(=O)NCCNc1nc(-c2ccccc2Cl)nc2ccccc12	0.4%	-8.2%	-7.8%	.	8.5%	-12.8%
O=C(NCc1cccnc1)c1cccn1-c1ncc(C(F)(F)F)cc1Cl	12.3%	-0.8%	0.1%	29.9µM*	?	4.0%
Cc1ccc(NC(=O)c2ccc(NCCN)c([N+](=O)[O-])c2)cc1	?	7.6%	14.1µM*	-2.7%	3.2%	-27.6%
NCC1CCC(C(=O)O)CC1 (centres undefined)	16.7%	-5.4%	-2.5%	.	0.1%	-6.1%
